{"source": "the antibiotic and cytotoxicity screens of Wong et al. (2023)", "note": "The whole screen tested about 39,000 compounds, of which about 3,300 (8.5%) were called active. This is one part of a sample in which actives are shown more often than they occur."}
{"test_system": "HepG2", "assay": "cytotoxicity call (relative viability < 0.9)", "conditions": "10 µM"}
{"smiles": "CC(CCC(=O)O)C1CCC2C3CCC4CCCCC4(C)C3CCC12C", "note": "(centres undefined)", "cytotoxicity call": "inactive"}
{"smiles": "CC(=O)n1cc([C@@H]2C=C(C(=O)NCc3ccccc3)O[C@H](OCc3ccc(CO)cc3)C2)c2ccccc21", "cytotoxicity call": "inactive"}
{"smiles": "C[C@@H]1CCCCO[C@@H](CN(C)Cc2ccc(C(F)(F)F)cc2)[C@H](C)CN([C@H](C)CO)C(=O)c2cc(NS(=O)(=O)c3cccs3)ccc2O1", "cytotoxicity call": "active"}
{"smiles": "C[C@@H]1CN([C@H](C)CO)C(=O)Cc2cc(NS(=O)(=O)c3ccc(F)cc3)ccc2O[C@H]1CN(C)S(=O)(=O)c1cccs1", "cytotoxicity call": "inactive"}
{"smiles": "C[C@@H]1CN([C@@H](C)CO)C(=O)c2cc(NC(=O)Nc3ccc(F)cc3)ccc2O[C@H]1CN(C)Cc1ccc(-c2ccccc2)cc1", "cytotoxicity call": "active"}
{"smiles": "C[C@H](CO)N1C[C@H](C)[C@H](CN(C)Cc2ccccc2)Oc2ccc(NC(=O)Nc3ccc(C(F)(F)F)cc3)cc2C1=O", "cytotoxicity call": "active"}
{"smiles": "Cc1ccc(S(=O)(=O)Nc2ccc3c(c2)CC(=O)N([C@H](C)CO)C[C@H](C)[C@@H](CN(C)S(C)(=O)=O)O3)cc1", "cytotoxicity call": "inactive"}
{"smiles": "COc1ccc2c3c([nH]c2c1)[C@H](CO)N(Cc1ccncc1)C[C@]13CCN(CC1)Cc1ccc(cc1)-c1ccccn1", "cytotoxicity call": "inactive"}
{"smiles": "C[C@@H]1CCCCO[C@H](CN(C)C(=O)Nc2ccc3c(c2)OCO3)[C@H](C)CN([C@@H](C)CO)C(=O)c2cc(NC(=O)NC3CCCCC3)ccc2O1", "cytotoxicity call": "inactive"}
{"smiles": "COc1ccccc1[C@@H](NC(=O)C1CCN(CCn2cnc3c2c(=O)n(C)c(=O)n3C)CC1)c1ccccn1", "cytotoxicity call": "inactive"}
{"smiles": "COc1cc2c3cc1Oc1cc(ccc1O)CC1c4c(cc(OC)c(O)c4Oc4ccc(cc4)CC3N(C)CC2)CC[N+]1(C)C.Cl.O.O.O.O.O.[Cl-]", "note": "(centres undefined)", "cytotoxicity call": "inactive"}
{"smiles": "COc1ccc(-c2oc3cc(O[C@H]4O[C@H](CO)[C@@H](O)[C@H](O)[C@H]4O)c(OC)c(O)c3c(=O)c2OC)cc1O", "cytotoxicity call": "inactive"}
{"smiles": "C[C@@H]1CN([C@@H](C)CO)C(=O)c2cc(C#Cc3ccc(F)cc3)cnc2O[C@H]1CN(C)Cc1ccccn1", "cytotoxicity call": "inactive"}
{"smiles": "C[C@H](CO)N1C[C@H](C)[C@H](CN(C)C(=O)Nc2cccc3ccccc23)Oc2c(NC(=O)Nc3ccc(C(F)(F)F)cc3)cccc2C1=O", "cytotoxicity call": "active"}
{"smiles": "C[C@@H]1CN([C@H](C)CO)C(=O)c2cc(NC(=O)Nc3ccccc3)ccc2O[C@@H]1CN(C)CC1CCCCC1", "cytotoxicity call": "inactive"}
{"smiles": "C[C@H](CO)N1C[C@H](C)[C@@H](CN(C)S(=O)(=O)c2ccc(Cl)cc2)OCCCC[C@H](C)Oc2ccc(NC(=O)Nc3ccc(F)cc3)cc2C1=O", "cytotoxicity call": "inactive"}
{"smiles": "C#CC1(O)CCC2C3CCc4cc(O)ccc4C3CCC21C", "note": "(centres undefined)", "cytotoxicity call": "active"}
{"smiles": "C[C@@H]1CN([C@@H](C)CO)C(=O)CCCn2nncc2CO[C@H]1CN(C)C(=O)Nc1ccc(C(C)(C)C)cc1", "cytotoxicity call": "inactive"}
{"smiles": "C[C@H](CO)N1C[C@H](C)[C@@H](CN(C)C(=O)C2CC2)OCc2cn(nn2)CCCC1=O", "cytotoxicity call": "inactive"}
{"smiles": "COCC(=O)NC1CCN(C2CCNCC2)CC1", "cytotoxicity call": "inactive"}
{"smiles": "COc1ccc(CN(C)C[C@H]2OCCCC[C@H](C)Oc3ccc(NC(=O)Nc4cccc5ccccc45)cc3C(=O)N([C@H](C)CO)C[C@H]2C)cc1", "cytotoxicity call": "inactive"}
{"smiles": "COc1ccc(CN(C)C[C@@H]2Oc3ccc(NC(=O)Cn4cnnn4)cc3CC(=O)N([C@H](C)CO)C[C@@H]2C)cc1", "cytotoxicity call": "inactive"}
{"smiles": "C[C@@H]1CCCCO[C@H](CN(C)Cc2ccncc2)[C@H](C)CN([C@@H](C)CO)C(=O)c2cc(NC(=O)Nc3ccc(C(F)(F)F)cc3)ccc2O1", "cytotoxicity call": "active"}
{"smiles": "COc1ccc(S(=O)(=O)Nc2ccc3c(c2)C(=O)N([C@H](C)CO)C[C@H](C)[C@H](CN(C)S(=O)(=O)c2c(C)noc2C)O3)cc1", "cytotoxicity call": "inactive"}
{"smiles": "COc1cccc(OC[C@@H](O)CN(CCO)CCO)c1", "cytotoxicity call": "inactive"}
{"smiles": "Cc1ccc(S(=O)(=O)Nc2ccc3c(c2)C(=O)N([C@@H](C)CO)C[C@H](C)[C@@H](CN(C)S(C)(=O)=O)OCCCC[C@H](C)O3)cc1", "cytotoxicity call": "inactive"}
{"smiles": "C[C@H]1CN([C@@H](C)CO)C(=O)c2cccc(NS(C)(=O)=O)c2O[C@H]1CN(C)C(=O)NC1CCCCC1", "cytotoxicity call": "inactive"}
{"smiles": "Cc1noc(C)c1S(=O)(=O)Nc1ccc2c(c1)CC(=O)N([C@H](C)CO)C[C@H](C)[C@H](CN(C)CC1CC1)O2", "cytotoxicity call": "inactive"}
{"smiles": "COc1ccc([Si](C)(C)[C@@H]2[C@@H](CCn3cc([C@H](O)c4ccccc4)nn3)O[C@]3(C(=O)N(Cc4ccc(N5C(=O)c6cccc7cccc5c67)cc4)c4ccccc43)[C@H]2C)cc1", "cytotoxicity call": "active"}
{"smiles": "O=C(C[C@H]1CC[C@@H]2[C@H](COC[C@@H](O)CN2S(=O)(=O)c2ccc(Cl)cc2)O1)N[C@H]1CCN(Cc2ccccc2)C1", "cytotoxicity call": "inactive"}
{"smiles": "CCS(=O)(=O)N1C[C@]2(CN(C2)C(=O)Nc2ccc(cc2)F)c2c(n(c3cc(ccc23)OC)C)[C@H]1CO", "cytotoxicity call": "inactive"}
{"smiles": "COc1ccc(NC(=O)N(C)C[C@@H]2Oc3c(NC(=O)c4ccc(-c5nccs5)cc4)cccc3C(=O)N([C@@H](C)CO)C[C@H]2C)cc1", "cytotoxicity call": "inactive"}
{"smiles": "CC(C)[C@H]1C(=O)N[C@@H](CCCNC(=N)N)C(=O)NCC(=O)N[C@@H](CC(=O)O)C(=O)N[C@H](Cc2ccccc2)C(=O)N1C", "cytotoxicity call": "active"}
{"smiles": "CC(C)NC(=O)N(C)C[C@@H]1OCCCC[C@@H](C)Oc2ccc(NC(=O)C3CCCCC3)cc2C(=O)N([C@H](C)CO)C[C@H]1C", "cytotoxicity call": "inactive"}
{"smiles": "C[C@H](CO)N1C[C@H](C)[C@H](CN(C)Cc2ccccc2)Oc2ccc(NC(=O)CCCN(C)C)cc2C1=O", "cytotoxicity call": "inactive"}
{"smiles": "O=C1CCCSc2ccccc21", "cytotoxicity call": "inactive"}
{"smiles": "C[C@@H]1CCCCO[C@H](CN(C)S(=O)(=O)c2ccc(F)cc2)[C@@H](C)CN([C@H](C)CO)C(=O)c2cc(NS(=O)(=O)c3ccc(Cl)cc3)ccc2O1", "cytotoxicity call": "inactive"}
{"smiles": "Cc1ccc(S(=O)(=O)Nc2ccc3c(c2)C(=O)N([C@@H](C)CO)C[C@@H](C)[C@@H](CN(C)C(=O)Nc2cccc4ccccc24)OCCCC[C@H](C)O3)cc1", "cytotoxicity call": "inactive"}
{"smiles": "C[C@H]1CN([C@@H](C)CO)C(=O)c2cc(NC(=O)Nc3ccccc3)ccc2O[C@@H]1CN(C)C(=O)Nc1cccc2ccccc12", "cytotoxicity call": "inactive"}
{"smiles": "Cc1ccc(S(=O)(=O)Nc2ccc3c(c2)C(=O)N([C@H](C)CO)C[C@@H](C)[C@@H](CN(C)Cc2ccc(-c4ccccc4)cc2)O3)cc1", "cytotoxicity call": "active"}
{"smiles": "COc1ccc(S(=O)(=O)N(C)C[C@H]2OCCCC[C@@H](C)Oc3ccc(NC(=O)Nc4ccc(C(F)(F)F)cc4)cc3C(=O)N([C@H](C)CO)C[C@@H]2C)cc1", "cytotoxicity call": "inactive"}
{"smiles": "CO[C@@H]1CN(C)C(=O)c2cc(NC(=O)NC3CCCCC3)ccc2OC[C@@H](C)N(CCc2ccccc2)C[C@H]1C", "cytotoxicity call": "active"}
{"smiles": "COc1ccc(NC(=O)Nc2ccc3c(c2)C(=O)N([C@@H](C)CO)C[C@@H](C)[C@H](CN(C)Cc2ccc4c(c2)OCO4)OCCCC[C@@H](C)O3)cc1", "cytotoxicity call": "inactive"}
{"smiles": "C[C@@H]1CN([C@@H](C)CO)C(=O)Cc2cc(NC(=O)CCCN(C)C)ccc2O[C@@H]1CN(C)S(=O)(=O)c1ccc(Cl)cc1", "cytotoxicity call": "inactive"}
{"smiles": "CCNC1CC(N)C(OC2OC(CN)=CCC2N)C(O)C1OC1OCC(C)(O)C(NC)C1O.O=S(=O)(O)O.O=S(=O)(O)O", "note": "(centres undefined)", "cytotoxicity call": "inactive"}
{"smiles": "Cc1noc(C)c1S(=O)(=O)Nc1ccc2c(c1)CC(=O)N([C@@H](C)CO)C[C@H](C)[C@@H](CN(C)Cc1ccc(C(=O)O)cc1)O2", "cytotoxicity call": "inactive"}
{"smiles": "Cc1ccc(S(=O)(=O)N(C)C[C@@H]2OCCCC[C@@H](C)Oc3ccc(NC(=O)c4ccccc4)cc3C(=O)N([C@@H](C)CO)C[C@H]2C)cc1", "cytotoxicity call": "inactive"}
{"smiles": "CC(C)N1C[C@@H](C)[C@H](CN(C)S(=O)(=O)c2ccc(F)cc2)OCCCC[C@H](C)Oc2ccc(NC(=O)Nc3ccccc3)cc2C1=O", "cytotoxicity call": "inactive"}
{"smiles": "C[C@H](CO)N1C[C@H](C)[C@@H](CN(C)Cc2ccc(C(F)(F)F)cc2)Oc2ccc(NC(=O)Nc3ccc(F)cc3)cc2CC1=O", "cytotoxicity call": "active"}
